Data on 39 molecules can be found in PubChem BioAssay (Tox21).

Inconclusive results are not listed. Entries that show only a call come without a potency. Activity calls are given as the source filed them. The call rests on the fitted dose curve; in most records, active means well fitted cell-killing curve with a large enough effect in the repeat runs; inconclusive means weak or mixed curves, or effect the other way; inactive means no such curve, though single readings can be large or run the other way.
Potency means the concentration at half of the fitted maximal effect.

The nature of this assay: qHTS assay to identify small molecule antagonists of the retinoid-related orphan receptor gamma (ROR-gamma) signaling pathway - cell viability counter screen (AID 1159520). Further: nearly all actives have a fitted effect of over 50% in size. Particulars: Tet-on RORgamma CHO cells viability, ATP luminescence, 16 h; series mostly up to 92.4 µM. Summed up:
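Tet-on ROR gamma CHO cells (1,000/well) were plated 4 hr, given compounds in DMSO for 2 hr at 37 C, then induced with 1 uM final doxycycline for 16 hr. Viability was read as ATP by CellTiter-Glo luminescence after 30 min.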
(In qHTS, concentration-response curves come from the screen itself.)
For `N#Cc1ccc(N(CC(N)=O)CC(F)(F)F)cc1C(F)(F)F`, the Potency result is “inactive”. On to `c1ccc(Nc2ccc(Nc3ccccc3)cc2)cc1`, for which the Potency entry is “inactive”. `CCC[CH2][Sn]([CH2]CCC)([O]C(C)=O)[O]C(C)=O`: the Potency was 97.8 nM (active).

Consider `COc1cnc(OC)n2nc(NS(=O)(=O)c3c(OCC(F)F)cccc3C(F)(F)F)nc12`, for which the Potency entry was “inactive”. The same measure for `CCN(CC)Cc1nccn1-c1ccc([N+](=O)[O-])cc1C(=O)c1ccccc1Cl`: “inactive”; for `O=C(N[C@@H]1N=C(c2ccccc2F)c2cccc3c2N(CC3)C1=O)c1cc2ccccc2[nH]1`: “inactive”; for `[C-]1=CC=CC1.[Cl][Zr+2][Cl].c1cc[cH-]c1`: “inactive”. Regarding `Nc1ccc(Cl)cc1C(=O)c1ccccc1F`, the Potency entry was “inactive”.

As to `C1=CCC=C1`, the Potency entry was “inactive”.

For the molecule `CCOP(=O)(Sc1ccccc1)Sc1ccccc1`, the Potency result was “inactive”.

Regarding `O=S(=O)(O)F`, the Potency entry was “inactive”.

On to `O=[N+]([O-])c1ccc(Cl)c(Cl)c1Cl`, for which the Potency entry was “inactive”. The same measure for `CSC(C)(C)/C=N/O`: “inactive”; for `CCNS(=O)(=O)C(F)(F)C(F)(F)C(F)(F)C(F)(F)C(F)(F)C(F)(F)C(F)(F)C(F)(F)F`: “inactive”; for `CCN(CC)CCc1c[nH]c2ccccc12`: “inactive”. The same measure for `CNC(=O)O/N=C(\C)C(C)S(C)(=O)=O` (centres undefined): “inactive”; for `CC(Cl)CCl` (centres undefined): “inactive”; for `Cc1ccc(C)c2ccccc12`: “inactive”. Regarding `[O-][Cl+3]([O-])([O-])O`, the Potency entry was “inactive”. As to `COC(=O)c1ccccc1S(=O)(=O)NC(=O)Nc1nc(C)nc(OC)n1`, the Potency entry was “inactive”. The same measure for `CC1CN1` (centres undefined): “inactive”; for `c1cc[n+]2c(c1)-c1cccc[n+]1CC2`: “inactive”; for `ClSC(Cl)(Cl)Cl`: “inactive”. In the case of `O=C(Nc1ccc(F)cc1F)c1cccnc1Oc1cccc(C(F)(F)F)c1`, the Potency result was “inactive”. Turning to `CCC(C)c1cccc(C(C)CC)c1O` (centres undefined), the Potency result was “inactive”. As to `CCN(CC)CCN1C(=O)CN=C(c2ccccc2F)c2cc(Cl)ccc21`, the Potency entry was “inactive”. As to `ClCBr`, the Potency result is “inactive”. The same measure for `CC#C[C@]1(O)CC[C@H]2[C@@H]3C[C@H](C)C4=CC(=O)CC[C@]4(C)[C@H]3CC[C@@]21C`: “inactive”. To `COc1ccc2[nH]cc(CCN(C(C)C)C(C)C)c2c1` belongs “inactive”; to `CC(C)Br`, “inactive”. The same measure for `O=[N+]([O-])c1ccccc1-c1ccccc1`: “inactive”.

`O=c1c2ccccc2c(=O)c2c1cc(Cl)c1[nH]c3c([nH]c12)c(Cl)cc1c(=O)c2ccccc2c(=O)c13`: the Potency entry is “inactive”. To `CC(C)C(Br)C(=O)NC(N)=O` (centres undefined) belongs “inactive”; to `CC[C@]1(O)CC[C@H]2[C@@H]3CCC4=CCCC[C@@H]4[C@H]3CC[C@@]21C`, “inactive”; to `CCC1(CC)C(=O)N=C(O)NC1=O`, “inactive”.

Consider `CC(C)NCC(O)c1ccccc1Cl` (centres undefined), for which the Potency result is “inactive”. For `CC(C)N(C(=O)SC/C(Cl)=C/Cl)C(C)C`, the Potency result is “inactive”. In the case of `NC1CCC(CC2CCC(N)CC2)CC1` (centres undefined), the Potency entry was “inactive”. The same measure for `C=Cc1cccc(CCl)c1`: “inactive”.
